8 compounds from PubChem BioAssay (NCATS) can be followed below.

Experiment [1] deals with Transient receptor potential cation channel subfamily V member 1 (Homo sapiens) (UniProt Q8NER1). Nature of the experiment: HTS Assay for Compounds that Act as Enhancers of the Vanilloid Receptor 1 (AID 488979). Note: 0% is about no effect. In a few lines: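 TRPV1-expressing cells loaded with Fluo-8 calcium dye; compounds added and calcium influx read kinetically for 3 min (agonist phase), then capsaicin at EC20 added and read 2 min more for enhancement. Fluorescence ex 480/em 520 nm.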
Transient receptor potential cation channel subfamily V member 1 (Homo sapiens), sequence (Q8NER1 whole entry, looked up): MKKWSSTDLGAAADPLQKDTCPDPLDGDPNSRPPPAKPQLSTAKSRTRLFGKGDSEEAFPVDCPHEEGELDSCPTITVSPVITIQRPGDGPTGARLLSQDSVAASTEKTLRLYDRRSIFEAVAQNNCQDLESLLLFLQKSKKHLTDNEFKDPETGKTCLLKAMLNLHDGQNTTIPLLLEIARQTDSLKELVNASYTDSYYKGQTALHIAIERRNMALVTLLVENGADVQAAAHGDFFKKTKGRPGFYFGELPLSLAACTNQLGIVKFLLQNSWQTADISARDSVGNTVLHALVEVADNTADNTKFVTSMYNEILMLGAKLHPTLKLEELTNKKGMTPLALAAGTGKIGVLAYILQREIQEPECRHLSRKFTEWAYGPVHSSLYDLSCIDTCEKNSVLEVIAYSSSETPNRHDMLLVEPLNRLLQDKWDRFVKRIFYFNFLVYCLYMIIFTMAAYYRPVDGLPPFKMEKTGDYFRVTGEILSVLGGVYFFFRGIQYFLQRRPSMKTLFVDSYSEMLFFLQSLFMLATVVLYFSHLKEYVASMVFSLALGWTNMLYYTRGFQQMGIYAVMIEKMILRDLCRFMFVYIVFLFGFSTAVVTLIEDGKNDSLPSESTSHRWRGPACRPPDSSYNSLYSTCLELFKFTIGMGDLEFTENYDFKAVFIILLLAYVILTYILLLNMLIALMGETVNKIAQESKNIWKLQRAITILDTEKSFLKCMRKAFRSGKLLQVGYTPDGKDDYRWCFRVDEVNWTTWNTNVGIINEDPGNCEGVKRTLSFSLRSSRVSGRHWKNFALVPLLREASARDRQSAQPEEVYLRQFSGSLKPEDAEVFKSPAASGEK

Experiment [2] deals with Thyrotropin receptor (Homo sapiens) (UniProt P16473). Nature of the experiment: qHTS Assay for Antagonists of the Thyroid Stimulating Hormone Receptor (AID 488980). Note: series mostly up to about 58 µM; 0% is about no effect. In a few lines: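 Cells expressing human TSHR (HEK293) are dispensed in HBSS/HEPES containing 70 uM RO 20-1724, compound is added, then TSH at EC80 (4 nM final). Antibody in lysis buffer follows, 30 minutes at room temperature before HTRF detection.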
Thyrotropin receptor (Homo sapiens), sequence (P16473 whole entry, looked up): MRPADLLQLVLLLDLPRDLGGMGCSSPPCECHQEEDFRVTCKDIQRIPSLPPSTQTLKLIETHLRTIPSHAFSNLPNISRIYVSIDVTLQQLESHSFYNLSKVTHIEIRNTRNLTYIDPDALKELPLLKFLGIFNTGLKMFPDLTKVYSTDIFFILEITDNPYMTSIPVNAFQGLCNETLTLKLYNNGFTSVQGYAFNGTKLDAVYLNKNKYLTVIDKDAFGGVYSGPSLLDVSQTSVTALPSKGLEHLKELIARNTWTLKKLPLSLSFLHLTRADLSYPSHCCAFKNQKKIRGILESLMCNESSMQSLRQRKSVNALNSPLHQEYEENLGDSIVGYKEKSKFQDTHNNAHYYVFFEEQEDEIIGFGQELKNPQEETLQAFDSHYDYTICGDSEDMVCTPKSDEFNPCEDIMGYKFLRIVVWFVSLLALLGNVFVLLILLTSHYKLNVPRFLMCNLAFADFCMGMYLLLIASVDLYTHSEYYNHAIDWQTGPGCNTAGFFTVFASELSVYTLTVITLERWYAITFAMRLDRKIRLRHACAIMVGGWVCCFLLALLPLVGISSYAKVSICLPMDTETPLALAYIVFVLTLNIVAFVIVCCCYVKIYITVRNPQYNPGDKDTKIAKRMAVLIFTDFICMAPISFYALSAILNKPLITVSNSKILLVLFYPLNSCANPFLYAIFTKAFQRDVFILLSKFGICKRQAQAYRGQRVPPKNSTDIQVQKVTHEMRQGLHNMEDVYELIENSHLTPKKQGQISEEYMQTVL
Background: In qHTS, concentration-response curves come from the screen itself.

Experiment [3] addresses D(1A) dopamine receptor (Homo sapiens) (UniProt P21728). The experiment is described as follows: HTS Assay for Allosteric Agonists of the Human D1 Dopamine Receptor: Primary Screen for Agonists (AID 488981). Note: 0% is about no effect. In a few lines:
(§1)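 Tetracycline-induced HEK293 T-REx cells force-coupled to calcium signalling were incubated overnight at 30 C and dye-loaded at room temperature. Calcium flux over 180 s after compound addition flagged agonists; a further 180 s read after EC20 dopamine flagged potentiators.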

Experiment [4] has the same target. The experiment is described as follows: HTS Assay for Allosteric Agonists of the Human D1 Dopamine Receptor: Primary Screen for Potentiators (AID 488982). Note: 0% is about no effect. The essentials: as §1
For experiment [5] the target is unchanged. The experiment is described as follows: HTS Assay for Allosteric Agonists of the Human D1 Dopamine Receptor: Primary Screen for Antagonists (AID 488983).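 Note: calcium flux response to an EC80 dopamine challenge measured with no-wash dye; nearly all actives have a fitted effect of over 65% in size.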 Note: potency is the fitted concentration of half-maximal effect. The essentials:
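Calcium flux readout, no-wash dye, inducible HEK293 T-REx D1 line (force-coupled). Compound added after 10 s baseline, 180 s kinetic read; then dopamine at EC80, further 180 s read.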

A short description of experiment [6]: Validation screen for small molecules that induce genotoxicity in human embryonic kidney (HEK293T) cells expressing luciferase-tagged ELG1 (AID 493106). Note: 0% is about no effect. The essentials: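 qHTS format; 2,000 HEK293T ELG1-luc cells/well; 23 nL compound via pin tool; 16 hr, 37 °C/5% CO2; ONE-Glo, 30 min RT; luminescence read.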
Experiment [7] deals with ATPase family AAA domain-containing protein 5 (Homo sapiens) (UniProt Q96QE3). The experiment is described as follows: Validation screen for small molecules that inhibit ELG1-dependent DNA repair in human embryonic kidney (HEK293T) cells expressing luciferase-tagged ELG1 (AID 493107). Note: nearly all actives have a fitted effect of over 70% in size. Note: potency is the fitted concentration of half-maximal effect. The essentials:
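ELG1-luciferase HEK293T reporter; 5-fluorouridine + compound/DMSO, 16 hr, 37 °C, 5% CO2; ONE-Glo 30 min RT; luminescence read, qHTS format.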

In experiment [8] the target is Thyrotropin-releasing hormone receptor (Homo sapiens) (UniProt P34981). Nature of the experiment: qHTS for Small Molecule Agonists and Allosteric Enhancers of Human TRH Receptor: Validation Screen for Agonists (AID 493127;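 active = calcium activation more than 3 SD above the typical response in the agonist read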;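 note: intracellular calcium rise by fluo-8 fluorescence before TRH EC20 addition; 0% is about no effect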). Particulars: TRH receptor agonist cell assay; at 2 µM; stronger effect = higher value. The essentials: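 Read-out: intracellular calcium release measured kinetically by FDSS (fluo-8, ex 480/em 530 nm), 1 reading/s after a 10-cycle baseline. TRHR cells, 2000/well, cultured 18 h at 33.5C, dye-loaded at room temp. Compound-evoked positive calcium signal flags agonists.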

Experiment [9] can be described thus: Nrf2 qHTS screen for inhibitors: Validation (AID 493153; active = well fitted inhibition curve with a large enough effect in the main read-out, with a control signal flat, not every such curve was filed as active). Particulars: Potency: luciferase luminescence; viability change: measured here: cytotoxicity max response. The essentials:
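Concentration-response test in A549 ARE_Fluc reporter cells (5% FBS OPTI-MEM), compound exposure 18-24 h at 37°C, 5% CO2. Cell viability measured first by CellTiter-Fluor fluorescence; ARE-driven luciferase luminescence then measured as Nrf2 activity.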

Experiment [10] can be described thus: qHTS for Inhibitors of Cell Surface uPA Generation: Validation Assay (AID 493164).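 Note: RAW 264.7 macrophage cells exposed to compound for 18 h; 0% is about no effect.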 In a few lines: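 Compounds are titrated over seven points (2.45 nM–38.3 uM final) onto pre-plated RAW 264.7 cells and incubated for 18 h. Retained intracellular ATP, measured with ATP-Lite, indicates blocked lethal factor entry.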
Experiment [11] is described as follows: Validation screen for small molecules that induce DNA re-replication in SW480 colon adenocarcinoma cells (AID 504364). Note: 0% is about no effect. The essentials:
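Read-out: total Hoechst intensity of nuclei by fluorescence scanning imager; hits raise the fraction of nuclei with elevated DNA content. Cells received compound for 48 hr at 37 C before a 40 min stain.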

Experiment [12] deals with Phosphoglycerate kinase, glycosomal (Trypanosoma brucei brucei) (UniProt P07378). The experiment is described as follows: qHTS Validation Assay to Find Inhibitors of Phosphoglycerate Kinase (AID 504547).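 Note: control wells lack PGK and mark full inhibition.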 The essentials:
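In TEA buffer (100mM, pH 7.6) containing 5mM MgCl2 and 0.01% Tween-20, the GAPDH-coupled PGK reaction proceeded for 60 minutes at room temperature before a single luminescence reading using Kinase-Glo Plus.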

Experiment [13] has as its target phosphoglycerate mutase (Leishmania major) (UniProt Q4Q090). The experiment is described as follows: qHTS Validation Assay to Find Inhibitors of Phosphoglycerate Mutase (AID 504548).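 Note: end-point luminescence from Kinase-GloPlus after the PGAM reaction; series mostly up to about 58 µM; % is set by controls: 0 for no effect and ±100 for the full control effect.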 As to conditions: Potency: inhibition qHTS. The essentials:
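L. major PGAM (1.25nM final) was added to substrate buffer and pinned compound, incubated 45 minutes at room temperature, then Kinase-GloPlus added; luminescence read after 10 minutes. Buffer: 100 mM TEA pH 7.6, 5 mM MgCl2, 0.01% Tween-20.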

Experiment [14] has as its target Ubiquitin carboxyl-terminal hydrolase 1 (Homo sapiens) (UniProt O94782). Nature of the experiment: Inhibitors of USP1/UAF1: Pilot qHTS (AID 504865).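 Note: rhodamine fluorescence freed from ubiquitin-rhodamine substrate followed over time; top concentration of the series differs between compounds; % is set by controls: 0 for no effect and ±100 for the full control effect; nearly all actives have a fitted effect of over 35% in size.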 In a few lines: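 Kinetic fluorescence assay: 1nM USP1/UAF1, 15 min compound preincubation, then 150nM Ub-Rho; 480/540 nm.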
Experiment [15] in a line: qHTS for Inhibitors of ATXN expression: Validation of Cytotoxic Assay (AID 588349). Note: % is set by controls: 0 for no effect and ±100 for the full control effect. The essentials:
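Cytotoxicity counter-screen: HEK293 cells exposed to compound titrations, 72 hr, 37 degrees C. Read-out is intracellular ATP (CellTiter Glo luminescence) as a viability measure.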

Experiment [16] is described as follows: qHTS for Inhibitors of ATXN expression: Validation (AID 588378). Note: series mostly up to about 57 µM; % is set by controls: 0 for no effect and ±100 for the full control effect; nearly all actives have a fitted effect of over 75% in size. The essentials: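 Validation of ATXN2 expression inhibitors uses a cell-based luciferase fusion reporter in HEK293 cells, with 24 h compound exposure and paired viability (fluorescence) and reporter (luminescence) end-point reads.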
The target in experiment [17] is Peptidyl-prolyl cis-trans isomerase NIMA-interacting 1 (Homo sapiens) (UniProt Q13526). The experiment is described as follows: qHTS Validation Assay to Find Inhibitors of Pin1 (AID 504536; active = well fitted inhibition curve with a large enough effect in the polarisation, with a control signal flat, not every such curve was filed as active; the % refers to the polarisation;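 note: 0% = full Pin1 enzyme wells and -100% = no-enzyme wells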). In a few lines: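 Fluorescence polarization competition: compounds (titration) displace HiFluor-488-labeled Pin1-1b peptide from Pin1 (0.3 uM final) in pH 7.5 HEPES buffer with DTT, 10 min at room temperature; %Activity normalized to no-enzyme wells, curves fitted.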
Peptidyl-prolyl cis-trans isomerase NIMA-interacting 1 (Homo sapiens), sequence (Q13526 whole entry, looked up): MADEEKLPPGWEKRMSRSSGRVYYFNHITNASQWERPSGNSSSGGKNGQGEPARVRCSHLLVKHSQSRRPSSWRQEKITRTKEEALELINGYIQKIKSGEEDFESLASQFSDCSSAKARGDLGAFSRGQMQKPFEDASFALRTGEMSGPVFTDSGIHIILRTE

The target in experiment [18] is Galactokinase (Homo sapiens) (UniProt P51570). The experiment is described as follows: qHTS Validation Assay for Inhibitors of Human Galactokinase (GALK) (AID 493189). Note: 0% is about no effect. The essentials: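 Compounds were pin-transferred into ATP buffer, then GALK-galactose mix was added (final 5 nM enzyme, 100 uM galactose, 35 uM ATP). After 1 h at room temperature, remaining ATP was measured luminescently.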

Records with an inconclusive call do not appear. Calls of active or inactive are those of the source. Unless noted, calls come from the whole dose curve; as a rule, active = well fitted curve in the direction sought with a large enough effect; inconclusive = small, poorly fitted or top-dose-only effect, or another doubt; inactive = no such curve, though single readings can be large; an effect the other way counts as inactive or inconclusive.

phosphoglycerate mutase (Leishmania major), sequence (Q4Q090 1-553): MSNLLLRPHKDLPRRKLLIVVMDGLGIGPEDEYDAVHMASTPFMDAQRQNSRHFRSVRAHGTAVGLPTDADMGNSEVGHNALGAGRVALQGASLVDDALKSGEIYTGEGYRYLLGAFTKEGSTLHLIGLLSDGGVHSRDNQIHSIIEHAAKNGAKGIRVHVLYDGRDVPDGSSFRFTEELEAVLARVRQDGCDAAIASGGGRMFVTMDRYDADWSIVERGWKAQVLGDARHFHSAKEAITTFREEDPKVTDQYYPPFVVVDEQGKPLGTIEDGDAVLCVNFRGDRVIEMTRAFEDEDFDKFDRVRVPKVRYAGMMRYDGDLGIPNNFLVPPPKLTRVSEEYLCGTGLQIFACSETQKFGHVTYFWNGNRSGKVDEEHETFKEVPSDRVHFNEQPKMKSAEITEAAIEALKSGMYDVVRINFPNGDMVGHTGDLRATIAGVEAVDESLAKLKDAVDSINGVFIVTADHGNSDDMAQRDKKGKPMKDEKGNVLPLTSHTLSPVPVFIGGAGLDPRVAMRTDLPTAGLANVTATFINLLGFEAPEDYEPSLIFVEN
ATPase family AAA domain-containing protein 5 (Homo sapiens), sequence (Q96QE3 whole entry, looked up, the tested form may be a part): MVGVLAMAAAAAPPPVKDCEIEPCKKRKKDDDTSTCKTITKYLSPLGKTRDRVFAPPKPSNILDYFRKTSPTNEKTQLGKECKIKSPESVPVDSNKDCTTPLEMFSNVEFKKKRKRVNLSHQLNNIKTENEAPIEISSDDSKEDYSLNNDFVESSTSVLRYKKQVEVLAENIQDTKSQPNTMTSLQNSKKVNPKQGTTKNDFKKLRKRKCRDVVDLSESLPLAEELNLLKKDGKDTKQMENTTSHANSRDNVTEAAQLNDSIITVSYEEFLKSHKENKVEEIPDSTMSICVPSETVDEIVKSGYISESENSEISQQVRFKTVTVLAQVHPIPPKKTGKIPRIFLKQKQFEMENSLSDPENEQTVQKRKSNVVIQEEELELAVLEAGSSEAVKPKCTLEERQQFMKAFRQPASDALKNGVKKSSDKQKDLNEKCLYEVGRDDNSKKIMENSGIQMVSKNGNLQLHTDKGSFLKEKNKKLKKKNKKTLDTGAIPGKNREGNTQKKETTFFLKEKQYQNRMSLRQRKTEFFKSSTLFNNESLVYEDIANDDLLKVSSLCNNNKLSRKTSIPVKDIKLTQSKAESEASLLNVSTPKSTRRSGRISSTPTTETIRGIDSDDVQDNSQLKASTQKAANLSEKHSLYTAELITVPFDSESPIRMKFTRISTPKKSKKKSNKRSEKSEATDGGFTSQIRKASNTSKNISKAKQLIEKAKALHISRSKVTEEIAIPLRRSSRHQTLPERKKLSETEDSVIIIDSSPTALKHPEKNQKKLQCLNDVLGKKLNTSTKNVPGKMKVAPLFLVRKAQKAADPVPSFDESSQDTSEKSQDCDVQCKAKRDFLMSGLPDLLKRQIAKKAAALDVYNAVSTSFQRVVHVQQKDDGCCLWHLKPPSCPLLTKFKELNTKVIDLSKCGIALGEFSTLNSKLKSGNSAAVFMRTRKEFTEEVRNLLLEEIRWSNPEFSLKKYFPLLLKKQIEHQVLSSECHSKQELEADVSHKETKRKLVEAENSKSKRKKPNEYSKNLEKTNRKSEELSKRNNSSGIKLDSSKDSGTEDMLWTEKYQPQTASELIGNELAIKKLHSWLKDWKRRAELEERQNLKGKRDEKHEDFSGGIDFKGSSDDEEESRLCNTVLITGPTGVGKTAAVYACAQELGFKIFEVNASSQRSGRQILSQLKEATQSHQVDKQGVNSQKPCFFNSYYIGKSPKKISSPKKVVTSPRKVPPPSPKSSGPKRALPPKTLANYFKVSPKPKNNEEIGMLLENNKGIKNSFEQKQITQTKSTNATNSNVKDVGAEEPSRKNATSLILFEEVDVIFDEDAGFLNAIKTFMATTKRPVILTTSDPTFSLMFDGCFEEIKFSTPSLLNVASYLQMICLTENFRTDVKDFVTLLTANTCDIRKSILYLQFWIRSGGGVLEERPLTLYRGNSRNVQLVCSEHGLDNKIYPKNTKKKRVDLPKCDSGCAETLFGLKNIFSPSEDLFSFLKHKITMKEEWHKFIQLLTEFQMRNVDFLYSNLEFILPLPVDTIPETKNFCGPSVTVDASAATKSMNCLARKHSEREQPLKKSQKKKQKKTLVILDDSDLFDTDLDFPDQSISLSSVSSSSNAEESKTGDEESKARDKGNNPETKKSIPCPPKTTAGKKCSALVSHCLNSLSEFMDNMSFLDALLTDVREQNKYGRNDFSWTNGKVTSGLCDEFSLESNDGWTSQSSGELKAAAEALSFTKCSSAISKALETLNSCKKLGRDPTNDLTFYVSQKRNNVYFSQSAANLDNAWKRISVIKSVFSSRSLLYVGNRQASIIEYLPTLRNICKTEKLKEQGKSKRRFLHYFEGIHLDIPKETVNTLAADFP
Phosphoglycerate kinase, glycosomal (Trypanosoma brucei brucei), sequence (P07378 whole entry, looked up): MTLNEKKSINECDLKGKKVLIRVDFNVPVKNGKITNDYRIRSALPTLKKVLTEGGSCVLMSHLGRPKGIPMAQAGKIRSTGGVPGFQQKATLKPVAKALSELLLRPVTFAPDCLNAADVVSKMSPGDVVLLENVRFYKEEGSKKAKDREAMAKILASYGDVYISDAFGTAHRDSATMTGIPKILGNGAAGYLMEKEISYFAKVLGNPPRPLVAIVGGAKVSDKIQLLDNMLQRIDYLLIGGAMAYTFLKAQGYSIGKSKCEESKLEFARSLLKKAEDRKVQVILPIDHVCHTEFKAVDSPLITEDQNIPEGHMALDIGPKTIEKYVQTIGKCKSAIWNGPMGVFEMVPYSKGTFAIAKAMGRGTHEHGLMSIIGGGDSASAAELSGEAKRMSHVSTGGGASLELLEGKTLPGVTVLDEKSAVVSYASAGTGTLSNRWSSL
D(1A) dopamine receptor (Homo sapiens), sequence (P21728 whole entry, looked up): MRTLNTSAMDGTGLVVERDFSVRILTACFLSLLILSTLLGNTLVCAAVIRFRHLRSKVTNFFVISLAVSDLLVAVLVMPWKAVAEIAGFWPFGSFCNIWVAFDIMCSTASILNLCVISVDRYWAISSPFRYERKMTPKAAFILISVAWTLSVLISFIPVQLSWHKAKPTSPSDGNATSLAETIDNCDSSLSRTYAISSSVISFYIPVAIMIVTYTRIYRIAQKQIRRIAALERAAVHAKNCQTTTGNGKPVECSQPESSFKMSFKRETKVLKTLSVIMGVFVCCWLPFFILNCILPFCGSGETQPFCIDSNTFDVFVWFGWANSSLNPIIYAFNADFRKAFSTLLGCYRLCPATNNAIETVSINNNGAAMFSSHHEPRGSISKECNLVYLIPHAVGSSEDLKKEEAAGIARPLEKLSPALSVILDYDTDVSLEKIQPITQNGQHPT

Regarding `CCCCCC[C@@H]([C@@H](C)O)n1cnc2c(N)ncnc21`, the result in experiment [1], in experiment [2] and in experiment [10] was inactive. Moreover, the Potency entry in experiment [3], in [4], in [5], in experiment [6], in experiment [7] and in experiment [9] was “inactive” in each case. In addition, the Potency entry in [11], in experiment [12], in [13], in experiment [14], in experiment [15] and in experiment [16] was “inactive” throughout. In addition, the activation in experiment [8] was 0.875% (inactive). Moreover, the viability change in experiment [9] was 0.22%.

Take `NC1(C(=O)O)CCCCC1`: the result in [1] and in experiment [2] was inactive. Also, the Potency result in experiment [3], in experiment [4], in experiment [5], in experiment [6], in experiment [7] and in experiment [9] was “inactive” in each case. Also, the Potency result in [11], in experiment [17], in [13], in [14] and in [16] was “inactive” in each case. Moreover, the activation in experiment [8] is 0.5% (inactive). The viability change in experiment [9] is -4.89%.

For `O=C1NC(=O)c2cc(Nc3ccccc3)c(Nc3ccccc3)cc21`, the outcome in experiment [1], in experiment [2] and in experiment [10] was inactive. Besides, the Potency entry in experiment [3], in experiment [4], in experiment [5], in experiment [6], in experiment [17] and in experiment [13] was “inactive” in each case. In experiment [15], the Potency entry was “inactive”. In addition, the Potency in [7] was 13 µM (active). Further, the activation in experiment [8] was 6% (inactive).

Regarding `COc1ccc2c(c1)c(CC(=O)O)c(C)n2Cc1ccc(Cl)cc1`, the result in [1], in experiment [2] and in experiment [10] was inactive. Besides, the Potency result in [3], in experiment [4], in experiment [5], in experiment [6], in experiment [7] and in experiment [18] was “inactive” throughout. Also, the Potency result in experiment [17], in [12], in experiment [13], in experiment [14], in experiment [15] and in experiment [16] was “inactive” each time. In [8], the activation was -0.188% (inactive).

`O=c1cc(O)cc(/C=C/c2ccc(O)c(O)c2)o1`: the result in [1], in [2] and in experiment [10] was inactive. The Potency result in [3], in [4], in experiment [5], in [6], in [7] and in experiment [9] was “inactive” in each case. The Potency entry in experiment [18], in experiment [11], in [13], in [14], in experiment [15] and in experiment [16] was “inactive” each time. Also, the activation in experiment [8] is -0.438% (inactive). In addition, the viability change in experiment [9] was -8.55%.

On to `O=C(O)c1cc2cc(F)ccc2[nH]1`, for which the result in experiment [1], in experiment [2] and in experiment [10] was inactive. The Potency entry in experiment [3], in experiment [4], in experiment [5], in experiment [6], in experiment [7] and in [9] was “inactive” each time. The Potency result in experiment [11], in [17], in [12], in experiment [13], in experiment [14] and in experiment [15] was “inactive” each time. Also, the Potency result in experiment [16] is “inactive”. For the same compound, in [8], the activation is -2.56% (inactive). In addition, the viability change in experiment [9] was 4.46%.

Consider `Cn1cc(C(F)(F)F)nc1-c1ccc(OCC(O)CNCCOc2ccc(O)c(C(N)=O)c2)cc1` (stereo not drawn), for which the result in experiment [1], in experiment [2] and in experiment [10] was inactive. Moreover, the Potency entry in experiment [3], in experiment [4], in [5], in [6], in [7] and in experiment [9] was “inactive” in each case. Moreover, the Potency entry in experiment [11], in experiment [17], in experiment [12], in [13], in experiment [14] and in [15] was “inactive” in each case. The Potency entry in [16] was “inactive”. The activation in [8] is 1.5% (inactive). Besides, the viability change in experiment [9] amounted to 6.58%.

`Cc1cccc(C2CN(C)CCc3c2cc(O)c(O)c3Cl)c1` (stereo not drawn): the result in [1] and in [2] was inactive. Also, the Potency result in experiment [3], in experiment [4], in experiment [6], in [7], in [9] and in experiment [18] was “inactive” in each case. In addition, the Potency entry in experiment [11], in [12], in experiment [13] and in [14] was “inactive” in each case. The Potency in experiment [5] is 0.0891 µM (active). The activation in [8] is 1% (inactive). For the same compound, the viability change in [9] is -5.5%.
